Molecules are shown by their SMILES. This is part of a sample that, as a whole, favours compounds with a hit. Of some 83,000 tested, about 20% had one in any assay.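 For each line, cells grew in 96-well plates with the test compound present at a single concentration for 48 hours.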 A number with no mark means an inactive call. Calls of active or inactive are those of the source.

The subject of the experiment is SK-MEL-5 melanoma. The experiment is described as follows: NCI-60 one-dose screen, 48 h (100 = growth as untreated, 0 = no growth, -100 = all killed). As to conditions: 10 µM unless noted. The method, then: Growth inhibition of the SK-MEL-5 human tumor cell line is measured as a screen for anti-cancer activity. Cells are grown in 96 well plates and exposed to the test compound for 48 hours. Compounds are tested at a single concentration, which is 10^-5 M for most compounds. The reported endpoint is percent growth (GI% or GIPRCNT), where numbers from 0 - 100% represent growth inhibition, and numbers from -100% - 0 represent cell death. For example, a value of 40 represents 60% growth inhibition. A value of 0 means no net growth occurred over the course of the experiment. A value of -40 indicates 40% of cells at the beginning of the experiment died by the end of the experiment. A value of -100 means all cells are dead at the end of the experiment.
NCI-60 Human Tumor Cell Lines Screen was performed using the standard one-dose NCI protocol, which is described in more detail at https://dtp.cancer.gov/discovery_development/nci-60/default.htm.
Compounds with GIPRCNT values below 10 were considered active. Activity score was based on GIPRCNT using the following formula: […]
Score is 0 for GIPRCNT values of 100 or above, 50 for GIPRCNT values of 0, and 100 for GIPRCNT values of -100.
On to `CCOC(=O)C1(c2ccccc2)CCN(CC(=O)c2ccc(NC(C)=O)cc2)CC1`, for which the growth was 103%.

Take `CC1([N+](=O)[O-])COP(=O)(Nc2ccc(F)cc2)OC1` (stereo not given): the growth was 98.2%.

In the case of `O=C(NCCNC(=O)c1ccc([As](O)O)cc1)c1ccc([As](O)O)cc1`, the growth is 95.6%.

As for `CCN1CC2(CN(CC)C1=S)C(=O)NC(=O)NC2=O`, the growth was 106%.

As for `CC[C@@H](C)/C=C(C)/C=C/C(=O)c1c(O)c(-c2ccc(O)cc2)cn(O)c1=O`, the growth was -75.6% (active).

Consider `O=C(CI)Nc1ccc(Br)cc1`, for which the growth was 62.6%.

With `C=CC(=O)NC(O)C(Cl)(Cl)Cl` (stereo not given), the growth is 119%.

For `S=P(NC1CCCCC1)(N1CC1)N1CC1`, the growth was 97%.

Regarding `CC1(C)N=C(N)N=C(N)N1c1ccc(OCCCCNC(=O)Nc2cccc(S(=O)(=O)F)c2)c(Cl)c1`, the growth is 25.9%.

Consider `C[C@]12CC[C@H]3[C@@H](C[C@@H]4N=C(c5ccc(O)cc5)S[C@@]45C[C@H](O)CC[C@]35C)[C@@H]1CC[C@@H]2O`, for which the growth was 72%.

In the case of `COC(=O)C(=[N+]=[N-])C(=O)OC`, the growth is 104%.

With `CC(=O)N(C)C1=Nc2ccc(Cl)cc2C(c2ccccc2)=[N+]([O-])C1`, the growth is 105%.

As to `Cn1cnnc1[S-].[Au+].c1ccc([PH+](c2ccccc2)c2ccccc2)cc1`, the growth was -9.96% (active).

For `Cc1cc([N+](=O)[O-])c(Cl)cc1NS(=O)(=O)c1ccccc1`, the growth was 43.6%.

For `Oc1c(Br)cc(Br)cc1Br.[Cu+2]`, the growth is 102%.

Consider `CC1(C)N=C(N)N=C(N)N1c1cccc(C(=O)Nc2cccc(S(=O)(=O)F)c2)c1`, for which the growth is 99.8%.

In the case of `Clc1ccc(SSC(Cl)(Cl)Cl)cc1`, the growth was 110%.

As to `O=C(Nc1ccc(S(=O)(=O)F)cc1)Oc1ccccc1`, the growth is 96.3%.

`Cc1ccc(C[As+](c2ccccc2)(c2ccccc2)c2ccccc2)cc1`: the growth was -65.3% (active).

`O=C(NCc1ccc([N+](=O)[O-])cc1)Nc1ccc(S(=O)(=O)F)cc1`: the growth is 79.9%.

As to `C[C@]12CC[C@H](OC3OC(O)C(O)C(O)C3O)C=C1CCC1C2CC[C@]2(C)[C@@H](c3ccc(=O)oc3)CC[C@]12O` (stereo not given in full), the growth was -96.3% (active).

Regarding `CC(=O)O[C@@H]1C2=C(C)C3(CC3)[C@@](C)(O)C(=O)C2=C[C@@]1(C)CO`, the growth was -86.1% (active).

`CCOC(=O)Nc1cc(Cl)c([N+](=O)[O-])c(NC(=O)OCC)n1`: the growth was 91.8%.

`Cc1cccc(N=C2c3cc([N+](=O)[O-])ccc3-c3c2cc([N+](=O)[O-])cc3[N+](=O)[O-])c1`: the growth is 71%.

`OB([O][Hg][c]1ccccc1)[O][Hg][c]1ccccc1`: the growth was -96.7% (active).

In the case of `C1CNC2CCCC2C1` (stereo not given), the growth is 96.7%.

Turning to `NC(=O)NC(=O)CI`, the growth is 93.9%.

For the compound `CC1=C(SCCC(=O)OCC(=O)NCCC[Te]c2ccccc2)C(=O)c2ccccc2C1=O`, the growth was -61.4% (active).

On to `CC(=O)O[C@H]1C[C@H](O[C@H]2[C@@H](O)C[C@H](O[C@H]3[C@@H](O)C[C@H](O[C@H]4CC[C@@]5(C)C(CCC6C5C[C@@H](O)[C@]5(C)[C@@H](C7=CC(=O)OC7)CC[C@]65O)C4)O[C@@H]3C)O[C@@H]2C)O[C@H](C)[C@H]1O[C@@H]1O[C@H](CO)[C@@H](O)[C@H](O)[C@H]1O` (stereo not given in full), for which the growth is -100% (active).

For `COc1ccc(OC)c(/C=C(/C)[N+](=O)[O-])c1`, the growth is 64.6%.

Take `O=S(=O)(O)c1ccc(-c2ccc([As](=O)(O)O)cc2)cc1`: the growth was 110%.

Regarding `CNC(=O)Oc1ccccc1`, the growth was 97.1%.

In the case of `CCOCC1(CCc2ccccc2)C(=O)NC(=S)NC1=O`, the growth was 111%.

As for `Nc1ncnc2c1c(C(=O)NO)cn2C1OC(CO)C(O)C1O` (stereo not given), the growth was -93% (active).

For `Nc1ccc([N+](=O)[O-])c2c1Oc1ccccc1O2`, the growth is 96.7%.

Take `CNC(=O)O/N=C(/C)c1ccc(Cl)cc1`: the growth was 101%.

Take `S=P(Nc1ccccc1)(Nc1ccccc1)c1ccccc1`: the growth is 92.1%.

`CCCCCN(CCCCC)CC(O)c1ccc(C)c(Cl)c1` (stereo not given): the growth is 103%.

As to `ClCCN(CCCl)c1ccc(/C=C\c2ccnc3ccccc23)cc1`, the growth is 71.2%.

For `O=C(CCCN1CCC2(CC1)C(=O)NCN2c1ccc(F)cc1)c1ccc(F)cc1`, the growth is 104%.
